Assay outcomes from PubChem BioAssay.
Shown are actives, neighbours in structure and some others; about 9.2% of the full set was active somewhere.
SMN2 splice up = SMN2 splice variant enhancement; 210,000 tested, 2.8% active; AID 1458; Potency, µM (titrated, usually from 46.1 µM), without a hit: top-dose activity change, positive = activation, hits mostly activators; HEK293 SMN2-luciferase splicing reporter, luminescence, 30-36 h; also: % of control where 0% means no effect; nearly all actives have a fitted effect of over 55% in size
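HEK293 cells carry an SMN2 […]–luciferase reporter in which exon 7 inclusion puts luciferase in frame. Cells were plated 10-12 h before compound addition, then incubated 30-36 h at 37C. ONE-Glo luminescence was read; sodium butyrate at 4.5 mM final served as control.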
Rab9 prom act = Rab9 promoter activation | Huh7 Rab9 promoter-luciferase reporter, luminescence, 24 h | AID 485297 | 320,000 tested, 2.8% active | Potency, µM (series often up to 9.22 µM), for the others: at the highest dose activation, negative = inhibition, hits mostly activators; also: % of control where 0% means no effect; nearly all actives have a fitted effect of over 60% in size
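Stable Rab9-luc Huh7, 1500 cells/well, 2 h settle; cmpd in DMSO, 24 h, 37 °C/5% CO2; luciferase reagent 10 min RT; luminescence.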
ELG1 repair inh = blocks ELG1-dependent DNA repair in HEK293T cells; HEK293T ELG1-luciferase reporter, luminescence, 16 h; DNA damage induced by 5-fluorouridine; Potency, µM (top dose mostly 46.1 µM), for inactives: top-dose activity change, negative = inhibition, usual class: inhibitors; 330,000 tested, 2.3% active; AID 504467; also: % is scaled to controls: 0 for no effect and ±100 for the full control effect; nearly all actives have a fitted effect of over 55% in size
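DMSO vehicle served as the neutral condition. Each well held 2,000 cells given 5-fluorouridine plus compound; after 16 hr at 37 °C/5% CO2, ONE-Glo was added and luciferase measured 30 min later.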
ELG1 genotox = genotoxicity induction in ELG1-luciferase HEK293T cells; AID 504466; Potency, µM (series often up to 46 µM), without a hit: top-dose activity change, positive = activation, usual class: activators; HEK293T ELG1-luciferase reporter, luminescence, 16 h; 330,000 tested, 1.3% active; also: % of control where 0% means no effect; nearly all actives have a fitted effect of over 60% in size
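Quantitative HTS format in 1536-well plates. HEK293T ELG1-luciferase reporter cells receive test compound and are incubated 16 hr at 37 °C, 5% CO2; ONE-Glo added, 30 min room temperature, then luminescence read.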
NPC1 promoter act = NPC1 promoter activation; Huh7 NPC1 promoter luciferase reporter, 24 h; Potency, µM (top dose mostly 9.22 µM), for the others: at the top dose activation, hits mostly activators; 320,000 tested, 2.4% active; also: % of control where 0% means no effect; nearly all actives have a fitted effect of over 60% in size
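Stable NPC1-promoter luciferase Huh7 line; cpd (DMSO) 24 h, 37 °C, 5% CO2; Amplite luciferase reagent 10 min RT; luminescence readout. qHTS format.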
FLuc modulator = counter-screen for miR-21 project: firefly luciferase inhibitors or activators; purified FLuc, Km substrates, luminescence inhibition; Potency, µM (series often up to 57.5 µM), inactives show top-dose activity change, negative = inhibition, actives largely listed as inhibitors; 360,000 tested, 6.9% active;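 also: plate controls were vehicle for no effect and reference inhibitor for full effect; nearly all actives have a fitted effect of over 55% in size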
Target sequence (P08659 whole entry, looked up): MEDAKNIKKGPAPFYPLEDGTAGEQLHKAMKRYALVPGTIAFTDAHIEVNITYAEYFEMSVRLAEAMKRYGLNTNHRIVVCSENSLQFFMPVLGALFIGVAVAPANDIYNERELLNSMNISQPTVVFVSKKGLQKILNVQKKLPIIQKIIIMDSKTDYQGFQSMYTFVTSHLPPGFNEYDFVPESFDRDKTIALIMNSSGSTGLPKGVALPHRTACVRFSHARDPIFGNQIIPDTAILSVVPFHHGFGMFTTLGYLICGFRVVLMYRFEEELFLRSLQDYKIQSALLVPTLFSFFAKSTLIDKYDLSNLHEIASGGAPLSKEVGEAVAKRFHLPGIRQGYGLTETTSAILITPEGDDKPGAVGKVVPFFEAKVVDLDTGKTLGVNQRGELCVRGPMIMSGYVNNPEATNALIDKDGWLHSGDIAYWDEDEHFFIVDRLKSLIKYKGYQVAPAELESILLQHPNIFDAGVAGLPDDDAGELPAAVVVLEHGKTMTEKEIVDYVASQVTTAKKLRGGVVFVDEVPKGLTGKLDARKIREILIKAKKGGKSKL
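Purified P. pyralis luciferase (10nM final) with 10uM D-luciferin and 10uM ATP (Km levels) in 50mM Tris acetate pH 7.5, 10mM Mg acetate, 0.01% Tween-20, 0.05% BSA; qHTS 6-point titration, ~60 µM downward; luminescence read.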
* hit, by the source's call; u = inconclusive; x = no result given; ! = not confirmed by another sample; [ ] = remark or other dose. Calls follow the shape of the dose curve; as a rule, active = well fitted curve in the direction sought with a large enough effect; inconclusive = small, poorly fitted or top-dose-only effect, or another doubt; inactive = no such curve, though single readings can be large; an effect the other way counts as inactive or inconclusive. Potency is read from the fitted curve at half-maximal effect.

SMILES | SMN2 splice up | Rab9 prom act | ELG1 repair inh | ELG1 genotox | NPC1 promoter act | FLuc modulator
COc1ccc(CNC(=O)c2c(C)oc3c2C(=O)c2ccccc2C3=O)cc1 | -111% | -4% | -6% | -11% | 2% | 5%
O=C(CSc1ccc2nnc(CCNC(=O)c3ccccc3)n2n1)Nc1ccccc1 | -17% | 1% | 14% | 2% | -3% | -2%
c1ccc(-c2ccc(-c3cn4c(n3)CCC4)cc2)cc1 | 27% | u | u | u | 0.45µM* | 0.85µM*
CCc1ccc(-n2c(=O)c3ccccc3n(Cc3ccccc3C#N)c2=O)cc1 | -11% | x | x | x | x | 2%
CC1=CC(=C(C#N)c2nc3ccccc3s2)C=C(C)N1Cc1ccco1 | -16% | 6% | -26% | 1% | 2% | 4.8µM*
N#C/C(=C(\O)Cc1ccccc1)c1nc2ccccc2[nH]1 | -25% | -3% | u | u | 3% | -3%
N/C(=N\OC(=O)COc1ccc(Cl)cc1Cl)c1cccnc1 | u | 4% | u | u | 25% | 6µM*
CCOc1ccc(S(=O)(=O)Nc2nc3ccc(OC)cc3s2)cc1 | -3% | 1% | 18% | 6% | -4% | 2%
COc1ccc(-c2nsc(NC(=O)c3cccc(OC)c3)n2)cc1 | -36% | x | x | x | x | 11µM*
Cc1ccc2oc(C(=O)Nc3nnc(C)s3)c(C)c2c1 | 16µM* | 1.4µM* | u | 5.8µM* | 3.2µM* | 1.7µM*
Cc1ccc(NC(=O)C2CCN(C(=O)c3sc4nc[nH]c(=O)c4c3C)CC2)cc1F | x | x | x | x | x | -3%
O=C(C1CCCN(S(=O)(=O)c2ccc(F)cc2)C1)N1CCCC1 (stereo unspecified) | -4% | -4% | 11% | 0% | 11% | 1%
CCc1ccc(-c2nc(SCC(=O)NCCOC)c(-c3ccc(C)cc3)[nH]2)cc1 | 10% | x | x | x | x | -13%
COc1ccc(NC(=O)CSCC(=O)Oc2c(OC)cccc2OC)cc1 | x | 1% | 16% | 2% | 2% | -5%
C/C(=N\Nc1cccc2cccnc12)c1ccccc1O | 25µM* | u | u | u | 14% | 1.2µM*
N#C/C(=C\c1ccc(Cl)cc1)C(=O)NCC1CCCO1 (stereo unspecified) | 1% | x | x | x | x | u
O=C(NCC1CCCO1)c1cc(-c2ccccc2F)no1 (stereo unspecified) | x | 2.8µM* | u | u | u | 15µM*
O=C1c2ccccc2CN2C(=O)c3ccccc3CN12 | x | 11% | -3% | 8% | -5% | -2%
O=C1OCCC1Sc1nnc(-c2ccco2)o1 (stereo unspecified) | -1% | 7% | -5% | 2% | 0% | -2%
CCc1nnc(NS(=O)(=O)c2ccc(N=CC3=C(O)CC(C)(C)CC3=O)cc2)s1 | x | 0% | 27% | 1% | -5% | -17%
Cc1ccc(S(=O)(=O)C2(S(=O)(=O)c3ccc(C)cc3)CC2)cc1 | x | 11% | 23µM* | -9% | -7% | 1%
Cc1ccc(CSc2nc3ccncc3[nH]2)cc1 | 7.1µM* | u | u | u | u | 2.7µM*
CN(C)c1ccc(/C=N/NC(=O)c2sccc2-n2cccc2)cc1 | 20% | 4µM* | u | -1% | u | u
CCN(CC(=O)Nc1ccc(NC(C)=O)cc1)C(=O)/C=C/c1ccc2c(c1)OCO2 | x | 0% | u | 10% | -2% | u
CN(C)c1ccc(/C=N/NC(=O)c2ccc(Cl)cc2)cc1 | -8% | 0% | 7% | 6% | 0% | u
SMILES | SMN2 splice up | Rab9 prom act | ELG1 repair inh | ELG1 genotox | NPC1 promoter act | FLuc modulator
CC(=O)c1ccc(N2CCN(C(=O)c3ccc(C(=O)c4ccccc4)cc3)CC2)cc1 | x | 13% | u | 2% | 4% | -19%
Cc1cc(C(=O)N/N=C/c2c(C)nn(-c3ccccc3)c2Cl)n[nH]1 | x | u | u | u | 29% | 7.6µM*
O=S(=O)(NCc1nc2ccccc2[nH]1)c1ccccc1 | x | 26% | 3% | 9% | 12% | -20%
COC(=O)c1cccn(CC(=O)c2ccc(Cl)cc2Cl)c1=O | 7% | -6% | 10% | 5% | 0% | 15µM*
CCOC(=O)c1[nH]c(Cc2[nH]c(C(=O)OCC)c(C)c2CCC(=O)OC)c(CCC(=O)OC)c1C | -2% | -5% | 18µM* | -3% | -2% | -3%
CCNC(=S)NNC(=O)c1cc(-c2cc(C)ccc2C)nc2ccccc12 | -18% | -1% | 1% | -4% | -5% | 19µM*
CN1/C(=C\C=N\O)C(C)(C)c2ccccc21 | -2% | -1% | -2% | 2% | 8% | 0%
Cc1ccc(NC(=O)c2ccn(C)n2)c(Br)c1 | 2µM* | 3.2µM* | u | 5.2µM* | u | 6µM*
N=C1C2=C3Sc4ccccc4N3CCCC2=NN1c1cccc(S(=O)(=O)O)c1 | x | -2% | u | -1% | -4% | 19µM*
COn1c(-c2ccc(Cl)cc2)nc2ncccc21 | x | u | u | u | u | 21µM*
Brc1ccccc1-c1nc(-c2ccccc2)no1 | 4µM* | 3.5µM* | u | u | 27% | 0.95µM*
COc1ccc(-c2nc(S(=O)(=O)c3ccc(C)cc3)c(NCc3ccccc3)o2)cc1 | 1% | x | x | x | x | 2%
c1cc(-c2cccs2)nc(-c2cccs2)c1 | 20% | 4% | u | 11% | 8% | 15µM*
CCNC(=S)Nc1ccc(-c2nc3ccccc3[nH]2)cc1 | x | 1.1µM* | u | u | 3.2µM* | 11µM*
CNC(=O)c1ccccc1NC(=O)c1cccc(S(=O)(=O)N2CCCCC2)c1 | x | -7% | u | -7% | -3% | 0%
O=C(N/N=C/c1cc(Cl)ccc1O)c1ccccc1Br | x | -24% | u | 16% | -25% | u
CC(C)(C)c1ccc(Cn2cnc(-c3ccc([N+](=O)[O-])cc3)c2)cc1 | 27% | u | u | u | u | 19µM*
COCCN1Cc2cccc(C(=O)Nc3ccc(-c4nc5ccccc5[nH]4)cc3)c2C1=O | -7% | 20% | u | 14% | -4% | -10%
CC(C)OCCCNc1ncnc2c1[nH]c1ccccc12 | -112% | -19% | 9.2µM* | 13% | -4% | u
COc1ccc(S(=O)(=O)N(C)C)cc1NC(=O)COC(=O)C1CC1 | x | x | 15% | 3% | x | x
CCCCC(=O)Nc1cccc(NC(=O)c2ccc(Br)o2)c1 | 35µM* | u | u | -2% | 2% | 5%[2.3 µM]
Cc1oncc1C(=O)Nc1cccc2ccccc12 | x | 1% | u | 4% | 5% | -1%
